Only some compounds are listed: those with a hit (about 17% of all), similar ones and a draw of the others.
HT1080 IDH1KD tx: HT-1080 IDH1 knockdown cell toxicity (counter line); AID 686971; 360,000 tested, 2% active; HT-1080 IDH1 knockdown viability, ATP luminescence, 48 h; Potency, µM (highest dose often 46.1 µM), actives largely listed as cytotoxic
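Viability of IDH1-knockdown HT-1080 fibrosarcoma cells was assessed by CellTiter-Glo after 48 h at 37 °C with titrated compound; concentration-effect curves were classified by fit quality and response size.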
DT40 TDP1 no CPT: qHTS for Inhibitors of human tyrosyl-DNA phosphodiesterase 1 (TDP1): qHTS in cells in absence of CPT; DT40 Tdp1-/- hTDP1 cells, no CPT, ATP luminescence, 48 h; Potency, µM (highest dose often 46.2 µM), usual class: inhibitors; AID 686978, 2013; 420,000 tested, 15% active; also: nearly all actives have a fitted effect of over 55% in size
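Camptothecin absent (DMSO only). Human TDP1-complemented DT40 knockout cells, 400 cells/well, 37 °C for minimum 48 hr; ATP measured via CellTiter-Glo, 30 min dark incubation, luminescence.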
TDP1 cell CPT: DT40-hTDP1 cell growth loss with CPT. Potency, µM (series often up to 46.2 µM), usual class: inhibitors. AID 686979. 420,000 tested, 12% active. chicken DT40 Tdp1-/-;hTDP1 cells + 20 nM CPT, ATP luminescence, 48 h; also: nearly all actives have a fitted effect of over 55% in size
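Chicken DT40 Tdp1-/- cells complemented with human TDP1, 400 cells/well, exposed to compounds plus 20 nM camptothecin for at least 48 h at 37 C; viability read as ATP content by CellTiter-Glo luminescence.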
HepG2 viability: HepG2 cytotoxicity, counter-screen for TGF-b inhibitors | HepG2 CAGA-GFP viability, ATP luminescence, 18 h | Potency, µM (doses to about 46.1 µM), usual class: cytotoxic | 410,000 tested, 0.76% active | AID 588856
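HepG2 CAGA-GFP cells (1000/well, DMEM with 1% FBS) received compound, then TGF-beta at 500 pg/mL final, and were incubated 18 hours at 37 degrees C. Viability was read by CellTiter-Glo luminescence. Media-only wells were set as complete cell-killing and DMSO as no toxicity.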
HT1080-NT tox: kills 2HG-producing HT-1080-NT fibrosarcoma cells. HT-1080-NT fibrosarcoma viability, CellTiter-Glo ATP luminescence, 48 h. AID 686970. 360,000 tested, 1.6% active. Potency, µM (highest dose often 46.1 µM), actives largely listed as cytotoxic;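 also: NT is the 2HG producing partner of a matched IDH1 knockdown line; nearly all actives have a fitted effect of over 55% in size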
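HT-1080-NT fibrosarcoma cells (2HG-overproducing), 750 cells/well in RPMI with 5% FBS, dosed after 2 h and incubated 48 h at 37C. CellTiter-Glo luminescence normalized to DMSO and no-cell wells; concentration-response curves fitted and classed.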
TGFb inhibitor: inhibitors of TGF-b signaling; HepG2 CAGA-GFP TGF-b/SMAD3 reporter, GFP fluorescence, 18 h; TGF-beta stimulated, 500 pg/mL final; Potency, µM (series often up to 46.1 µM), hits mostly inhibitors; 410,000 tested, 1.2% active; AID 588855; also: nearly all actives have a fitted effect of over 65% in size
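Smad-responsive CAGA-GFP expression was quantified in HEPG2 cells exposed to compounds and 500 pg/mL final TGF-beta for 18 h at 37 degrees C; unstimulated wells defined full inhibition.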
Of the large screens only hits and unclear results are named; the others gave an inactive call. Calls follow the shape of the dose curve; as a rule, active = well fitted curve in the direction sought with a large enough effect; inconclusive = small, poorly fitted or top-dose-only effect, or another doubt; inactive = no such curve, though single readings can be large; an effect the other way counts as inactive or inconclusive.

Cc1ccc(NC(=O)C2=C(c3ccccc3)S(=O)(=O)CCS2(=O)=O)cc1	HT1080 IDH1KD tx 7.3µM, DT40 TDP1 no CPT 0.58µM, TDP1 cell CPT 0.46µM, HepG2 viability 7.1µM, HT1080-NT tox 10µM, TGFb inhibitor 3.5µM
CCOc1[nH]n(-c2ccccc2)c(=O)c1C=Nc1ccc(Cl)cc1	DT40 TDP1 no CPT 15µM, TDP1 cell CPT inconclusive
O=C(CN1CCCCC1)N1CCCc2c1c(=O)oc1ccc(OCc3ccccc3)cc21	HT1080 IDH1KD tx inconclusive, DT40 TDP1 no CPT inconclusive, TDP1 cell CPT inconclusive
CCCCn1c(N)c(N(Cc2ccccc2OC)C(=O)C(C)C)c(=O)[nH]c1=O	none
NCC(O)(c1ccc(Cl)cc1)c1ccc(Cl)cc1	DT40 TDP1 no CPT 10µM, TDP1 cell CPT 16µM, TGFb inhibitor inconclusive
Cc1cc(Oc2nc3c(C)cccn3c(=O)c2/C=C(\C#N)S(=O)(=O)c2ccccc2)ccc1Cl	DT40 TDP1 no CPT inconclusive, TDP1 cell CPT 13µM
Cc1ccccc1NS(=O)(=O)c1nnc(NC(=O)c2ccco2)s1	DT40 TDP1 no CPT inconclusive, TDP1 cell CPT inconclusive (no result: HT1080 IDH1KD tx, HT1080-NT tox)
CCCc1cc(C(=O)NNC(=S)NC(C)c2ccccc2)cs1 (stereo not drawn)	HT1080 IDH1KD tx inconclusive
COc1ccccc1C(=O)Nc1ccc(-c2cc(C(F)(F)F)nn2-c2ccccc2)cc1	DT40 TDP1 no CPT 5.2µM, TDP1 cell CPT 4.1µM (no result: HT1080 IDH1KD tx, HT1080-NT tox)
CCOc1cc2c(C#N)c(N(CC)CC)nc(N)c2c(N)n1	DT40 TDP1 no CPT 16.4µM, TDP1 cell CPT inconclusive, TGFb inhibitor inconclusive
CN(Cc1ccccc1)CC(O)COc1ccc(CNCCc2cccnc2)cc1 (stereo not drawn)	DT40 TDP1 no CPT inconclusive, TDP1 cell CPT inconclusive
COc1cc(C)ccc1OCC(=O)NC1CCCCCC1	DT40 TDP1 no CPT inconclusive
Cc1cccc(NC(=O)CSc2ccc(-c3sc(-c4ccccc4)nc3C)nn2)c1C	DT40 TDP1 no CPT inconclusive, TDP1 cell CPT inconclusive (no result: HT1080 IDH1KD tx, HT1080-NT tox)
N#Cc1ccsc1NC(=O)CN1CCN(c2ccccc2)CC1	none
COc1ccccc1NC(=O)C(C)Sc1nnc2ccc3ccccc3n12 (stereo not drawn)	DT40 TDP1 no CPT inconclusive, TDP1 cell CPT 20.6µM (no result: HT1080 IDH1KD tx, HT1080-NT tox)
NC(=O)N/N=C/c1c(Sc2nnnn2-c2ccccc2)nc2ccccn2c1=O	DT40 TDP1 no CPT 2.59µM, TDP1 cell CPT 2.91µM, TGFb inhibitor inconclusive
O=[N+]([O-])c1ccc(C(=Nc2cccc3ccccc23)N2CCOCC2)cc1	DT40 TDP1 no CPT inconclusive
CCOC(=O)C1CCCCN1C(=O)c1cc2ccc(OC)cc2c2cc(OC)c(OC)cc12 (stereo not drawn)	DT40 TDP1 no CPT 18.4µM, TDP1 cell CPT inconclusive
CCC(N=c1cc(-c2ccc(OC)c(OC)c2)oc2ccc(C)cc12)C(=O)O (stereo not drawn)	none
Cc1cccc(NC(=S)NCC23C=CC(O2)C2C(=O)N(c4ccc(Cl)cc4)C(=O)C23)c1 (stereo not drawn)	DT40 TDP1 no CPT 21µM, TDP1 cell CPT inconclusive
Cc1ccc(NC(=O)C(=O)NCCN2CCN(S(C)(=O)=O)CC2)cc1C	none
O=C(COC(=O)C12CC3CC(CC(Cl)(C3)C1)C2)NCc1ccco1	none (no result: HT1080 IDH1KD tx, DT40 TDP1 no CPT, TDP1 cell CPT, HT1080-NT tox)
CCOC(=O)c1ccccc1NC(=O)CSc1ccc(-c2sc(C)nc2C)nn1	DT40 TDP1 no CPT 11.6µM, TDP1 cell CPT 14.6µM (no result: HT1080 IDH1KD tx, HT1080-NT tox)
CCOc1ccc(NC(=O)NC(CC)Cn2nnc3ccccc3c2=O)cc1 (stereo not drawn)	TGFb inhibitor inconclusive (no result: HT1080 IDH1KD tx, HT1080-NT tox)
